Results filed as inconclusive are left out. Active and inactive are the calls of the source. Calls come from the whole dose curve; as a rule, active = well fitted inhibition curve with a large enough effect; inconclusive = small, poorly fitted or top-dose-only effect; inactive = flat fitted curve, though single readings scatter.
target: Luciferin 4-monooxygenase (Photinus pyralis) (UniProt P08659); experiment: FLuc inhibitory activity for the follow-up compounds in a biochemical assay with Km concentrations of substrate and 500microM CoASH; settings: purified FLuc, Km substrates + 500 uM CoASH, luminescence; series mostly up to 57.5 µM
Sequence (P08659 whole entry, looked up): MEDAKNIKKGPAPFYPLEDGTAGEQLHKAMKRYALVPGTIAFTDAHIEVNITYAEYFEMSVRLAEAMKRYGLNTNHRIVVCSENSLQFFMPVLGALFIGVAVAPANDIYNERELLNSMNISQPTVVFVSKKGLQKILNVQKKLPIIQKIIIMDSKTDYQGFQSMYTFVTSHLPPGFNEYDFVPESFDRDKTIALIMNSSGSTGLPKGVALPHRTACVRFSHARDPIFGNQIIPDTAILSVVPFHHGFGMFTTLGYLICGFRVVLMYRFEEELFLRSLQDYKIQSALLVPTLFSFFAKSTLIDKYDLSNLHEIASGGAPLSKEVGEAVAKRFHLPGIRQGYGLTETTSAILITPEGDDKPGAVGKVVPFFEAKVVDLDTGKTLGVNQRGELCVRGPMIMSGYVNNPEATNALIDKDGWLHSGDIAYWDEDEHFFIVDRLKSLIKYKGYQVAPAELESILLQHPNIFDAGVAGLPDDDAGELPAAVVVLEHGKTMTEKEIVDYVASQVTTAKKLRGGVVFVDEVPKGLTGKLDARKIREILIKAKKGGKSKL
Source text: NCGC Assay Overview: Firefly (Photinus pyralis) luciferase is one of the most commonly used transcriptional reporters. It is considered one of the more dynamically responsive reporters - that is, responsive to changes in reporter transcription - as it requires no post-translational modifications and is enzymatically active directly after protein synthesis (Wood, 1998). With no endogenous expression in mammalian cells and without the requirement of external excitation, it offers very little background signal, thus generally providing excellent signal to background for most assays. Previous profiling work to determine the prevalence of compounds that affect FLuc enzymatic activity (PubChem AID 411) identified that ~3% of the MLSMR library (then at ~72K) inhibited FLuc. […] Of the compounds identified in this profile that inhibited FLuc, 151 compounds were selected for further analysis, in an effort to better understand their mode of inhibiting FLuc. The assay described here was to determine the activity of the compounds in an FLuc assay that contained KM concentrations of substrates and 500uM CoASH.
NCGC Assay Protocol Summary: Reagents: 50mM Tris acetate, pH 7.5; 10mM Mg acetate; 10uM D-luciferin (Sigma #L9504); 10uM ATP; 0.01% Tween-20; 0.05% BSA; 10nM P. pyralis luciferase (Sigma #L9506); 500 uM CoASH Control compounds used were two known firefly luciferase inhibitors (3-(5-(3-chlorophenyl)-1,2,4-oxadiazol-3-yl)benzoic acid and 5-(2-fluorophenyl)-3-phenyl-1,2,4-oxadiazole), and DMSO. Three microliters containing firefly luciferase substrates in buffer (final concentrations: 50mM Tris acetate, pH 7.5, 10mM Mg acetate, 0.01% Tween-20, 0.05% BSA, 10uM D-luciferin, 10uM ATP, and 500 uM CoASH) are dispensed into each well of a Greiner white, solid-bottom 1536-well format plate using a flying reagent dispenser (FRD). These assay plates were then treated with 23nL of compound or DMSO using a Kalypsys pin tool, which allows for delivery of a 12-point intraplate titration of each compound to the assay plate (quantitative HTS), with a final compound concentrations ranging from approximately ~60uM to 0.3nM. One microliter of firefly luciferase in 500mM Tris-acetate buffer was then delivered by FRD to each well for a final enzyme concentration of 10nM. Luciferase activity was then measured using a ViewLux CCD imager (PerkinElmer), with an average exposure time of 2-30 seconds (2X binning, medium/high gain).

Potency, active:
O=C(Cc1ccc(Cl)cc1)Nc1cccc(C(=O)Nc2ccccc2C(=O)O)c1 25.9 µM, CC(C)c1ccc(-c2nc3ccccc3s2)cc1 0.013 µM, CCn1c(C)nc2cc(-c3nc4n(n3)Cc3ccccc3-4)ccc21 0.0146 µM, NC(=O)Cc1ccc2sc(-c3ccccc3)nc2c1 1.63 µM, COc1ccc2nc(NC(=O)c3ccc([N+](=O)[O-])o3)sc2c1 1.16 µM, C/C(=N\NC(=O)c1ccccc1NC(=O)c1ccc(Cl)cc1)c1ccncc1 0.0046 µM, O=C(O)c1ccc(NC(=O)c2ccccc2NC(=O)c2ccccc2Br)cc1 16.3 µM, O=C(O)c1ccc(NC(=O)c2ccccc2NC(=O)c2cccc(Br)c2)cc1 7.3 µM, Cc1ccc(C(=O)O/N=C(\N)c2ccccn2)cc1 0.0092 µM, O=C(O)c1ccccc1NC(=O)c1ccccc1Nc1ccccc1 9.19 µM, CC(C)C(=O)Nc1cccc(C(=O)Nc2ccccc2C(=O)O)c1 7.3 µM, CN=c1scc(-c2ccccc2F)n1/N=C/c1ccc[nH]1 0.0163 µM, CCCC(=O)Nc1nc2ccc(OCC)cc2s1 10.3 µM, Nc1ccccc1C(=O)Nc1cccc(C(=O)O)c1 18.3 µM, CCOc1c(Cl)cc(C(=O)Nc2ccccc2C(=O)O)cc1Cl 11.6 µM, Cc1ccc(C(=O)Nc2cccc(C(=O)O)c2)cc1S(=O)(=O)N1CCCC1 5.17 µM, Cc1cccc(C(=O)Nc2ccc(-c3nc4ccccc4s3)cc2Cl)c1 18.3 µM, O=C(O)c1ccc(NC(=O)c2ccccc2NC(=O)c2ccccc2Cl)cc1 16.3 µM, Cc1ccc(C(=O)Nc2cccc(C(=O)O)c2)cc1S(=O)(=O)N1CCOCC1 20.6 µM, COc1ccc2nc(NC(=O)c3nc(S(=O)(=O)Cc4ccc(C)cc4)ncc3Cl)sc2c1 2.06 µM, O=C(Nc1ccccc1C(=O)O)c1cccc(NC(=O)c2ccccc2Cl)c1 14.6 µM, COc1ccc2nc(NC(=O)c3cccs3)sc2c1 13 µM, O=C(O)c1cccc(NC(=O)c2ccccc2NC(=O)c2ccco2)c1 20.6 µM, COc1ccc(C(=O)Nc2ccccc2C(=O)Nc2ccc(C(=O)O)cc2)cc1 0.517 µM, Cc1ccccc1C(=O)Nc1cccc(C(=O)Nc2ccccc2C(=O)O)c1 16.3 µM, COc1cc(OC)cc(-c2nc3ccccc3s2)c1 3.66 µM, O=C(Nc1cccc(-c2nc3ccccc3s2)c1)C1=COCCO1 7.3 µM, Cc1c(C)c2ccc(OCC(=O)Nc3ccccn3)c(C)c2oc1=O 0.0041 µM, CCOc1ccc(C(=O)Nc2cccc(C(=O)O)c2)cc1Cl 0.919 µM

Potency, inactive:
Cc1ccc(S(=O)(=O)N2CCOCC2)cc1C(=O)Nc1ccccc1C(=O)O, O=C(Cc1ccccc1)Nc1ccccc1C(=O)Nc1ccc(C(=O)O)cc1, Cc1ccc(C(=O)Nc2ccc(C(=O)O)cc2)cc1S(=O)(=O)Nc1ccccc1, O=C(O)c1ccc(NC(=O)c2cc(S(=O)(=O)N3CCCCC3)c(Cl)cc2Cl)cc1, COc1ccc(NS(=O)(=O)c2cccc(C(=O)Nc3ccccc3C(=O)O)c2)cc1, O=C(Nc1ccccc1-c1nc2ccccc2s1)c1cccnc1, O=C(Nc1ccccc1-c1nc2ccccc2s1)c1ccc(Br)o1, COc1ccc2nc(NC(=O)c3ccc(S(=O)(=O)N4CCCC(C)C4)cc3)sc2c1 (stereo not given), COc1c(C)cccc1C(=O)Nc1ccc(-c2nc3ccccc3s2)c(Cl)c1, Cc1ccc(S(=O)(=O)N2CCN(C(=O)c3ccccc3-c3nc4ccccc4s3)CC2)c(C)c1, Cc1ccc(NS(=O)(=O)c2ccc(Cl)c(C(=O)Nc3cccc(C(=O)O)c3)c2)cc1
